Source: PubChem (The Scripps Research Institute Molecular Screening Center)
Compounds with a hit are over-represented: about 3.5% of the library has one in this group of screens.
MITF primary – MITF inhibitors, primary screen, biochemical, AlphaScreen, human; Microphthalmia-associated transcription factor (Homo sapiens), O75030; AlphaScreen MITF homodimerization, bead proximity signal; inhibition, % at 2.6 µM; hit rate 0.91% among 650,000; in the data active means inhibition above about 50%;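 further: 0% = vehicle wells with protein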
FBW7 act – FBW7 E3 ligase activators, primary screen, biochemical, AlphaScreen, human | AlphaScreen FBW7–phospho-cyclin E peptide binding, activator screen | AID 1259310, 2017 | normalized activity (activation), % at 26.1 µM | F-box/WD repeat-containing protein 7 (Homo sapiens), Q969H0 | hit rate 0.13% among 650,000; in the data active means normalized activity above about 1.9%;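 further: purified mutant Fbw7 with reduced substrate affinity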
TEAD-YAP block – TEAD-YAP interaction inhibition, primary screen, TEAD-YAP interaction inhibitor project, luminescence, HEK-TIYL cells; TEAD-Gal4/YAP UAS-luciferase luminescence; inhibition, % at 9.12 µM; hit rate 1.4% among 640,000; AID 1259422, 2018; in the data active means inhibition above about 32%;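 further: 0% = median of test compound wells and 100% = reference inhibitor wells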
GPR151 activ – activators of human GPR151, primary screen, cell-based, PathHunter beta-arrestin, luminescence. G-protein coupled receptor 151 (Homo sapiens), Q8TDV0. PathHunter beta-arrestin GPR151 cells. activation, % at 11.2 µM. hit rate 1% among 650,000; in the data active means activation above about 4.9%;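 further: 0% = median of compound wells and 100% = cells with positive control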
GPR151 confirm – GPR151 activators, triplicate retest, confirmation, cell-based, PathHunter beta-arrestin, luminescence; shares compounds with GPR151 activ; GPR151 PathHunter beta-arrestin cells, 90 min; % of EA-reagent control over plate median; activation, % at 11.2 µM; 6,700 tested, under 10 active;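 active means mean percent activation across replicates above the confirmation screen cutoff of 4.91%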
GPR119 counter – GPR119 activators in beta-arrestin cells, counter-screen for GPR151 activator project, cell-based, PathHunter beta-arrestin, luminescence, triplicate; 90 min; 0 = compound-well median, 100 = enzyme-acceptor control; AID 1508611, 2020; activation, % at 11.2 µM; shares compounds with GPR151 activ; hit rate 0.3% among 6,700;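 active means mean percent activation in the counterscreen above 29.09%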;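 further: counterscreen on off-target GPR119 to flag nonselective hits from the GPR151 activator screen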
Target sequence (Q8TDV5 whole entry, looked up): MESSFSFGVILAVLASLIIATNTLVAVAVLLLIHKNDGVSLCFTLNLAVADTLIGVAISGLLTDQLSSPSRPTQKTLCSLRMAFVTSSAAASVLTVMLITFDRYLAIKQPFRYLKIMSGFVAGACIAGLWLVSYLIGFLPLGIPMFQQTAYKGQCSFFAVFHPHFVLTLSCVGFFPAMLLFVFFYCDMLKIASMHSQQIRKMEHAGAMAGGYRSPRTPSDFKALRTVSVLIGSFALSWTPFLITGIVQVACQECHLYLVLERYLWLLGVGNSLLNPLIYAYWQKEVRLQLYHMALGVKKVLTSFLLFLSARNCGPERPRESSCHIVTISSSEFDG
* hit, by the source's call.

`COc1cc2nc(-c3ccccc3)nc(NCc3cccnc3)c2cc1OC` gave MITF primary -4, FBW7 act 0, TEAD-YAP block -1 and GPR151 activ 1.
Screening O=C(O)c1cc2c(ccc3ccccc32)o1 returned MITF primary -5, FBW7 act 0, TEAD-YAP block -12 and GPR151 activ -1.
For C=CCN1C(=O)/C(=C/c2ccco2)S/C1=N/S(=O)(=O)c1cccs1 the results were MITF primary 1, FBW7 act 0, TEAD-YAP block -17 and GPR151 activ 2.
COc1cc(OC)nc(Oc2cccc(C)c2/C=N/NC(=O)c2ccccn2)n1 was read as MITF primary 14, FBW7 act 0, TEAD-YAP block -45, GPR151 activ 6.0*, GPR151 confirm -1 and GPR119 counter -11.
COc1ccccc1OCCOCCn1cnc2ccccc2c1=O was read as MITF primary -3, FBW7 act 0, TEAD-YAP block -14, GPR151 activ 14*, GPR151 confirm 0 and GPR119 counter 0.
Screening O=C(NCCN1CCN(S(=O)(=O)c2ccccc2)CC1)C(=O)NCc1ccco1 returned MITF primary -2, FBW7 act 0, TEAD-YAP block 5, GPR151 activ 5.7*, GPR151 confirm 0 and GPR119 counter -8.
For CCOc1ccc(C)cc1S(=O)(=O)n1cnc2ccccc21 the results were MITF primary 3, FBW7 act 0, TEAD-YAP block 46*, GPR151 activ 5.8*, GPR151 confirm 0 and GPR119 counter -4.
Screening COc1ccc2c(CNCc3ccc(F)cc3)c(C(=O)O)n(Cc3ccc(C)cc3)c2c1 returned MITF primary 1, FBW7 act 0, TEAD-YAP block 6, GPR151 activ 7.8*, GPR151 confirm 0 and GPR119 counter 2.
Cc1cc(C)n(-c2cc(NCCO)nc(C)n2)n1 was read as MITF primary -3, FBW7 act 0, TEAD-YAP block 2, GPR151 activ 11*, GPR151 confirm 0 and GPR119 counter -11.
COc1ccc(NC(=O)N2CCC(CN3CCc4ccccc4C3)CC2)cc1 was read as MITF primary -3, FBW7 act 0, TEAD-YAP block 4 and GPR151 activ 4.
CCOc1cc(/C=N/NC(=O)Cn2nnc(-c3ccccc3)n2)ccc1O was read as MITF primary 7, FBW7 act 0, TEAD-YAP block 16 and GPR151 activ 1.
Cc1cc(/C=C2/NC(=O)NC2=O)c(C)n1-c1cccc([N+](=O)[O-])c1 was read as MITF primary 21, FBW7 act 1, TEAD-YAP block -4 and GPR151 activ -2.
For COc1cccc(CN2CCC3(CC2)CC3C(=O)NCc2cccc(C(F)(F)F)c2)c1O (centres undefined) the results were MITF primary -4, FBW7 act 0, TEAD-YAP block -3, GPR151 activ 5.0*, GPR151 confirm 1 and GPR119 counter 13.
`S=C1NC2=C(C(c3ccc(Br)cc3)N1)N1CCC2CC1` (centres undefined) gave MITF primary 15, FBW7 act 0, TEAD-YAP block 4, GPR151 activ 5.7*, GPR151 confirm -1 and GPR119 counter -9.
O=C(NCc1cccs1)c1ccc(CN2CCCCC2c2cccnc2)[nH]c1=O (centres undefined) was read as MITF primary -3, FBW7 act 0, TEAD-YAP block -3 and GPR151 activ 1.
For Cc1ccc(S(=O)(=O)/N=C(\CN2CCCCC2)N2CCCCC2)cc1 the results were MITF primary 5, FBW7 act 0, TEAD-YAP block 2, GPR151 activ 5.4*, GPR151 confirm 0 and GPR119 counter -6.
Screening CNc1c(N)c(=O)oc2ccccc12 returned MITF primary 9, FBW7 act 0, TEAD-YAP block -27 and GPR151 activ 0.
Screening O=C(CN1C(=O)c2cccc([N+](=O)[O-])c2C1=O)OCc1ccc(Cl)cc1 returned MITF primary 2, FBW7 act 1, TEAD-YAP block -1, GPR151 activ 7.3*, GPR151 confirm 0 and GPR119 counter -8.
Screening Cc1c(Cl)cccc1NC(=O)CN1CCC(C(=O)c2ccc3c(c2)OCCO3)CC1 returned MITF primary -13, FBW7 act 0, TEAD-YAP block -2 and GPR151 activ 0.
C=CCSc1nc2c(c(=O)[nH]1)C(c1ccc(C)o1)C1=C(CCCC1=O)N2 (centres undefined) was read as MITF primary 13, FBW7 act 0, TEAD-YAP block 2, GPR151 activ 6.3*, GPR151 confirm 0 and GPR119 counter -6.
CC1(C)CC(=O)C(C(=S)Nc2ccccc2)=C(NCCc2ccccc2)C1 was read as MITF primary -6, FBW7 act -1, TEAD-YAP block -4 and GPR151 activ -1.
`C=CCN(c1ccccc1)S(=O)(=O)c1ccc2[nH]cc(C(=O)NCc3ccccc3)c(=O)c2c1` gave MITF primary 7, FBW7 act 0, TEAD-YAP block 14 and GPR151 activ 1.
For O=C(Cc1c(O)c2ccccc2[nH]c1=O)NCc1ccccn1 the results were MITF primary 16, FBW7 act 0, TEAD-YAP block 4, GPR151 activ 5.6*, GPR151 confirm 0 and GPR119 counter 6.
CCCC(=O)NC(c1ccc2c(c1)OCO2)c1cc([N+](=O)[O-])c2cccnc2c1O (centres undefined) was read as MITF primary 44, FBW7 act 0, TEAD-YAP block 18 and GPR151 activ 0.
Screening O=C(CCc1nnc(-c2ccc3c(c2)OCO3)o1)NCc1ccc(-n2cccn2)cc1 returned MITF primary -13, FBW7 act 0, TEAD-YAP block -1 and GPR151 activ -1.
For CC(=O)c1cccc(NC(=O)CN(C)S(=O)(=O)c2ccc(F)cc2)c1 the results were MITF primary 0, FBW7 act 0, TEAD-YAP block -6, GPR151 activ 5.9*, GPR151 confirm -1 and GPR119 counter -7.
FC(F)(F)c1ccc(-c2cnnc(N3CCN(Cc4cccnc4)CC3)n2)cc1 was read as MITF primary -2, FBW7 act 0, TEAD-YAP block 6, GPR151 activ 6.0*, GPR151 confirm 0 and GPR119 counter -2.
`COc1cccc(NC(=O)CSc2nc3ccccc3c3nc(C)nn23)c1` gave MITF primary 14, FBW7 act 0, TEAD-YAP block 14 and GPR151 activ -1.
